Screening results from PubChem.
Most compounds without a hit are left out; they make up all but 12% or so of the library.
Cycloheximide cs: counter-screen hit for Shiga toxin inhibitors, cycloheximide | cell reporter, cycloheximide protein synthesis inhibition counterscreen | max response, % | actives 12% (n = 300,000); in the data active = max response mostly above about 13%, no sharp cut-off; inactive = mostly below about 14%; note: read at 38.3 µM for the half of the compounds with a filed dose
NS1 inh: blocks influenza NS1 protein function | Potency, µM (doses to about 46.1 µM) | actives 0.4% (n = 270,000); note: actives are rising curves; nearly all actives have a fitted effect of over 50% in size
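Recovery from NS1-induced slow growth read by OD600 in budding yeast switched to galactose assay medium (pH 6.0, -URA) at 1:100 dilution. Compound 23 nl per well; the matching strain lacking NS1 serves as control.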
Shiga toxin inh: Shiga toxin inhibition; Vero cells, Shiga toxin protein synthesis inhibition reporter; actives 9.2% (n = 290,000); inhibition, % at 38.7 µM; in the data active = inhibition mostly above about 28%, no sharp cut-off; inactive = mostly below about 43%
SARS PLpro yeast-1: inhibitors of SARS-CoV papain-like protease in yeast. Potency, µM (doses to about 32.9 µM), most hits filed as activators. S. cerevisiae expressing SARS-CoV PLpro, growth rescue. actives 0.19% (n = 330,000); note: nearly all actives have a fitted effect of over 55% in size
SARS PLpro yeast-2: Inhibits SARS-CoV PLP in yeast, hit validation; shares compounds with SARS PLpro yeast-1; yeast expressing SARS-CoV PLpro, growth phenotype rescue; calls only; actives 19% (n = 1,000); AID 652038; call rule not given here
Each line names hits and unclear results; the compound was inactive in the other large screens (follow-up assays come after a bar, where shown); ! = repeats disagree. Unless noted, calls come from the whole dose curve.

CC(=O)NC(c1ccc(Cl)cc1Cl)c1ccc2cccnc2c1O (centres undefined)	SARS PLpro yeast-1 inconclusive | SARS PLpro yeast-2 inactive
CCOc1cc(CNCCc2ccccc2)ccc1OCC(=O)NC(C)(C)C	SARS PLpro yeast-1 18µM | SARS PLpro yeast-2 inactive
CCOC(=O)COc1c(Cl)cc(C2NC(=S)NC(c3ccccc3)=C2C(C)=O)cc1OCC (centres undefined)	SARS PLpro yeast-1 inconclusive | SARS PLpro yeast-2 inactive
Cc1cc(F)ccc1S(=O)(=O)Nc1ccccc1C(=O)Nc1ccc2[nH]c(=O)[nH]c2c1	none (no result: SARS PLpro yeast-1)
Cc1nc(S/C(=C/c2ccc(OCc3ccc(C(=O)O)cc3)cc2)C(=O)O)n[nH]1	none (no result: NS1 inh)
CCn1cnc2sc(C(=O)N3CCN(c4ccc(OC)cc4)CC3)c(C)c2c1=O	none
Oc1ccc(CN2CCN(c3ccccc3)CC2)c2cccnc12	SARS PLpro yeast-1 11.2µM | SARS PLpro yeast-2 inactive
O=C(O)COc1ccccc1C(Nc1ccccn1)c1cc(Cl)c2cccnc2c1O (centres undefined)	SARS PLpro yeast-1 5.01µM | SARS PLpro yeast-2 inactive
COc1ccc(C(=O)N/N=C/c2sc3ccccc3c2O)cc1	Cycloheximide cs 39.8, Shiga toxin inh 115.9, SARS PLpro yeast-1 2.82µM | SARS PLpro yeast-2 inactive
COCCNC(=S)N1CCN(S(=O)(=O)c2ccc(Cl)s2)CC1	none (no result: SARS PLpro yeast-1) | SARS PLpro yeast-2 inactive
CCOC(=O)c1[nH]c(C)c(C(=O)Nc2ccccc2C)c1C	none
O=C(N/N=C/c1sc2ccccc2c1O)c1cccc2ccccc12	Cycloheximide cs 25.0, SARS PLpro yeast-1 2.82µM | SARS PLpro yeast-2 inactive
Cc1cccc(OCC(=O)Nc2ccc(S(=O)(=O)N3CCN(C)CC3)cc2)c1	SARS PLpro yeast-1 3.5µM | SARS PLpro yeast-2 inactive
Cc1nc2nc(-c3cccnc3)nn2c(C)c1Cl	none
COc1ccc(CN(C)CC(=O)Nc2cccc(S(=O)(=O)N(C)c3ccccc3)c2)c(OC)c1	none (no result: Cycloheximide cs, NS1 inh, Shiga toxin inh)
CNc1nc(SCc2ccccc2Cl)nc2c1CCCC2	none
CC(C)CNC(=S)NC(=O)c1ccccc1Cl	Cycloheximide cs 39.6, Shiga toxin inh 43.5, SARS PLpro yeast-1 inconclusive | SARS PLpro yeast-2 inactive
O=C(Nc1ccc(Cl)cc1)N(CCCN1CCOCC1)Cc1cccs1	SARS PLpro yeast-1 inconclusive | SARS PLpro yeast-2 inactive
Cc1c(Cl)cccc1NC(=O)COC(=O)CN1C(=O)NC(C)(C)C1=O	none
O=C(COc1nsnc1N1CCOCC1)N/N=C/c1ccccc1O	SARS PLpro yeast-1 inconclusive | SARS PLpro yeast-2 inactive
O=C(CCn1cnc(-c2ccccc2)c1-c1ccccc1)N/N=C/c1ccccc1O	SARS PLpro yeast-1 10µM | SARS PLpro yeast-2 inactive
CCN(CC)CCNC(=O)c1ccc(Sc2ccc(Cl)cc2)c(NC(C)=O)c1	none (no result: NS1 inh)
CC(C)N1C/C(=C/c2ccsc2)C(=O)/C(=C/c2ccsc2)C1	Cycloheximide cs 15.5, SARS PLpro yeast-1 22.4µM | SARS PLpro yeast-2 inactive
COc1cccc(/C=N/NC(=O)C(=O)N/N=C/c2cccc(OC)c2O)c1O	SARS PLpro yeast-1 inconclusive | SARS PLpro yeast-2 active
CCN1CCN(c2nc(Nc3ccccc3F)nc(N)c2[N+](=O)[O-])CC1	none
CSc1nccn1C(=O)c1ccccc1[N+](=O)[O-]	none
CCOC(=O)c1sc(NC(=O)c2ccc(S(=O)(=O)N(C)C)cc2)cc1C	none
COc1cccc(/C=N/NC(=O)c2cc(-c3cccn3C)n[nH]2)c1O	SARS PLpro yeast-1 7.1µM | SARS PLpro yeast-2 inconclusive
Cc1nc2ccc(NC(=S)NCCCO)cc2nc1C	none
CCOc1ccc(/C=N/NC(=O)CN2CCSCC2)cc1	none
CC(=O)O[C@@H]1[C@@]2(C)O[C@H]2CC[C@]23O[C@H]2[C@H](OC3=O)C2=C(C)C(=O)O[C@@]21O	SARS PLpro yeast-1 inconclusive | SARS PLpro yeast-2 inactive
C/C(=N\NC(=O)c1cccnc1)c1ccc(C)c([N+](=O)[O-])c1	none (no result: NS1 inh)
CCN(C(=O)c1ccco1)c1nc(CC(=O)Nc2ccc(Cl)cc2)cs1	none
Cc1cc2c(cc1S(=O)(=O)N1CCN(c3ccc(Cl)cc3)CC1)OCCN2C	SARS PLpro yeast-1 0.891µM | SARS PLpro yeast-2 inactive
COc1cccc(OCCSc2nc(N)cc(N)n2)c1	Cycloheximide cs 38.1 (no result: SARS PLpro yeast-1) | SARS PLpro yeast-2 inactive
Cc1ccc(-n2c(CCc3ccccc3)n[nH]c2=S)cc1C	NS1 inh inconclusive (no result: Shiga toxin inh)
CCn1cc(C(=O)O)c(=O)c2cc(F)c(N3CCN(S(=O)(=O)c4ccc(NC(=O)OC)cc4)CC3)cc21	NS1 inh inconclusive, SARS PLpro yeast-1 inconclusive | SARS PLpro yeast-2 inactive
Cc1ccc(C)c(SCC(=O)N(C)C2CCS(=O)(=O)C2)c1 (centres undefined)	none (no result: Cycloheximide cs, NS1 inh, Shiga toxin inh)
COc1ccc(N(CC(=O)Nc2cc(Cl)ccc2OC)S(=O)(=O)c2c(C)noc2C)cc1	SARS PLpro yeast-1 inconclusive | SARS PLpro yeast-2 active
Cc1c(N/N=C(\C#N)C(=O)c2ccccc2)c(=O)n(-c2ccccc2)n1C	SARS PLpro yeast-1 inconclusive | SARS PLpro yeast-2 inactive
CC(C)NC(=S)N/N=C/c1cc(Br)ccc1O	SARS PLpro yeast-1 inconclusive | SARS PLpro yeast-2 active
COc1ccc2cc(C(=O)N/N=C/c3sc4ccccc4c3O)ccc2c1	Cycloheximide cs 51.5, Shiga toxin inh 111.4, SARS PLpro yeast-1 5.01µM | SARS PLpro yeast-2 active
CCc1ccc2[nH]c(=O)c(CN(CCN(C)C)C(=S)NCc3ccco3)cc2c1	none
CC(C)CC(=O)Nc1ccc(C(=O)Cn2nc(C(=O)O)c3ccccc3c2=O)cc1	SARS PLpro yeast-1 12.6µM | SARS PLpro yeast-2 inactive
CCc1ccccc1NC(=S)N(CCCN1CCOCC1)Cc1cccs1	SARS PLpro yeast-1 inconclusive | SARS PLpro yeast-2 inactive
O=C(C(=O)N1CCCc2ccccc21)N1CCCc2ccccc21	none
Cc1c(C(=O)NC(=S)N(Cc2ccccc2)c2ccccn2)cccc1[N+](=O)[O-]	none (no result: Cycloheximide cs, NS1 inh, Shiga toxin inh)
CC(C)(C)c1ccc(C(=O)N/C(N)=N/c2nc3ccccc3o2)cc1	NS1 inh inconclusive, SARS PLpro yeast-1 inconclusive | SARS PLpro yeast-2 inactive
Nc1nc(SCC(=O)OCc2ccccc2)[nH]c(=O)c1NC(=O)c1ccco1	SARS PLpro yeast-1 inconclusive | SARS PLpro yeast-2 inactive
O=C(NCc1ccc(F)cc1)C(=O)NCC1OCCCN1S(=O)(=O)c1cccs1 (centres undefined)	none
Cc1ccc(/C=N/NC(=O)c2cccc([N+](=O)[O-])c2)o1	none
Cc1nnc(SCC(=O)Nc2ccc(N(C)C)cc2)[nH]c1=O	none (no result: NS1 inh, SARS PLpro yeast-1)
Oc1ccc(CN2CCC(Cc3ccccc3)CC2)c2cccnc12	SARS PLpro yeast-1 2.51µM (no result: NS1 inh) | SARS PLpro yeast-2 inconclusive
O=C(Nc1cc(Cl)cc(Cl)c1)C(NCCO)c1ccccc1 (centres undefined)	SARS PLpro yeast-1 inconclusive | SARS PLpro yeast-2 inactive
CC1CCCC(NC(=O)COc2ncnc3ccccc23)C1C (centres undefined)	SARS PLpro yeast-1 inconclusive (no result: Cycloheximide cs, NS1 inh, Shiga toxin inh) | SARS PLpro yeast-2 inactive
Cc1ccccc1N(CC(=O)N/N=C/c1ccccc1Cl)C(=O)c1ccccc1	none
CCOc1ccc(CNC(=O)C2CCN(S(=O)(=O)c3ccc4c(c3)CCCC(=O)N4)CC2)cc1	SARS PLpro yeast-1 inconclusive | SARS PLpro yeast-2 active
CCN(C(=O)CSc1nnc(-c2ccccc2)o1)c1c(N)n(Cc2ccccc2)c(=O)[nH]c1=O	SARS PLpro yeast-1 inconclusive (no result: NS1 inh) | SARS PLpro yeast-2 inactive
CC(=O)N1CCN(C(=O)c2ccc(Cl)c(S(=O)(=O)N3CCCCCC3)c2)CC1	none (no result: Cycloheximide cs, NS1 inh, Shiga toxin inh)
Cc1ccc(NC(=O)Cc2ccccc2Cl)cc1S(=O)(=O)N(C)C	none
Cc1cc(C(=O)N/N=C/c2cc(N=Nc3ccccc3)ccc2O)n[nH]1	Cycloheximide cs 17, SARS PLpro yeast-1 7.9µM | SARS PLpro yeast-2 inactive
